Screen size: about 310,000 compounds; about 2,200 (0.71%) showed an effect of 50% or more. Effects have a minus sign here. The list comes from a sample in which strong results are over-represented; it also holds similar structures and randomly drawn compounds.

In the assay the target is human ether-à-go-go-related gene (hERG) potassium channel (human, UniProt Q12809). The assay can be described thus: primary screen, population patch clamp on CHO cells stably expressing hERG; higher = less effect of the substance.
Chain of human ether-à-go-go-related gene (hERG) potassium channel (Q12809 whole entry, looked up): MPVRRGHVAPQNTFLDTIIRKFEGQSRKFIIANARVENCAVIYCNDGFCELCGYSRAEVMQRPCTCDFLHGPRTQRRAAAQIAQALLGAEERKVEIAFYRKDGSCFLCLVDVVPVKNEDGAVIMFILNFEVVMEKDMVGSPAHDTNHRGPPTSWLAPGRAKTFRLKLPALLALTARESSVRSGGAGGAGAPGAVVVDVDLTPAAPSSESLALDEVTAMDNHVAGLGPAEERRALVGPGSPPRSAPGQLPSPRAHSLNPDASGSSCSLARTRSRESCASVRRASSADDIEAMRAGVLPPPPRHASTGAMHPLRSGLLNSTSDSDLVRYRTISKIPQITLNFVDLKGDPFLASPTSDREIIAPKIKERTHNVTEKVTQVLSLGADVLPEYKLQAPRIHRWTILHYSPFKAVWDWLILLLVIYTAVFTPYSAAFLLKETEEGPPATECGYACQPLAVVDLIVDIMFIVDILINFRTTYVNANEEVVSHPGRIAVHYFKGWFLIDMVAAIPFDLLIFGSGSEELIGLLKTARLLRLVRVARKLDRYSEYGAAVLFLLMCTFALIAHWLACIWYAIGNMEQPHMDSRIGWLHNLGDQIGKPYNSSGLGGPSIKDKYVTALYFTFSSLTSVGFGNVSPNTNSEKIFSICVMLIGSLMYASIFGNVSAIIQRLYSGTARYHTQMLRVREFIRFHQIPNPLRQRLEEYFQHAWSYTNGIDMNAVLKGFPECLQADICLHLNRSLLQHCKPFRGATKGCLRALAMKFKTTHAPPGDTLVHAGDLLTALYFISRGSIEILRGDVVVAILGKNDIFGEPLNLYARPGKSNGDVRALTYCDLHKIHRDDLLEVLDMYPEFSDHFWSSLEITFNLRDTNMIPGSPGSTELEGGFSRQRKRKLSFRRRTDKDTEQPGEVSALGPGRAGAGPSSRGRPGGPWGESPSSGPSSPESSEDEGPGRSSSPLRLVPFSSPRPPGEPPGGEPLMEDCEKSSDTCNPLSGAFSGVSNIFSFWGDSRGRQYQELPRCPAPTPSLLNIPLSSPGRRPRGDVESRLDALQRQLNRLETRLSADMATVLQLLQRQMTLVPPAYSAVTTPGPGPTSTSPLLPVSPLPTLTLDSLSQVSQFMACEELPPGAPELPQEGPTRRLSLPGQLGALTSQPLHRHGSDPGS
Take `O=C(Nc1ccccc1)c1cc(S(=O)(=O)N2CCCCC2)ccc1N1CCOCC1`: the “hERG current change (%, negative = inhibition) at 1uM” value came out at 12.6%.
For the compound `CCN1CCCC1CNC(=O)c1cc2cc(F)ccc2[nH]1` (stereo not drawn), the “hERG current change (%, negative = inhibition) at 1uM” value was -53.8%.
As for `Cc1ccc(C(=O)N/C(=C\c2ccc(Cl)cc2)C(=O)NCCN2CCOCC2)cc1`, the figure is -70.6%; as for `COCCCNc1nc2c(-c3cccc(C)c3)nnn2c2ccc(Cl)cc12`, 13.3%.
As for `Cc1ccc(CNC(=O)COc2ccc3c(c2)CCC3)cc1`, the figure is -2.48%; as for `Cc1cc(C)nc(N2CCC(C(=O)NC3CCCCCC3)CC2)n1`, 0.0346%.
In the case of `Cc1ccc(NCCC(=O)c2cccs2)cc1C`, the “hERG current change (%, negative = inhibition) at 1uM” value was found to be 5.33%.
As to `Cc1ccc(C(=O)N/C(=C\c2ccc(F)cc2)C(=O)NCCCn2ccnc2)cc1`, the “hERG current change (%, negative = inhibition) at 1uM” value was -85.1%.
With `COc1ccc(NC(=O)CN2CCC(C(N)=O)CC2)cc1`, the “hERG current change (%, negative = inhibition) at 1uM” value was determined as 2.62%.
With `O=C(O)c1ccc(NCc2ccc3c(c2)OCO3)cc1`, the “hERG current change (%, negative = inhibition) at 1uM” value is reported as 10.6%.
For `CCOc1ccc(CN(C)CCc2ccccn2)cc1.O=C(O)C(=O)O` the value was -58.8%; for `Cc1cc2nc(C3CCN(Cc4nnnn4Cc4cccs4)CC3)[nH]c2cc1C`, -72.4%.
As for `CCOC(=O)c1c(CSc2ccccc2)n(C)c2cc(Br)c(O)c(CN(C)C)c12`, the “hERG current change (%, negative = inhibition) at 1uM” value worked out at -3.17%.
For `O=C(COC(=O)CC(c1ccccc1)c1ccccc1)Nc1ccc(F)c(F)c1` the value was 1.93%; for `COc1ccccc1S(=O)(=O)Cc1ccc(C(=O)NCCN2CCCC2)o1`, 14.2%.
For `CN(C)CCNc1nc2c(c(=O)[nH]c(=O)n2C)n1CC(O)COc1ccc(Cl)cc1Cl` (stereo not drawn) the value was -30.6%.
For the compound `CCNC(=O)c1cc2c(=O)n3cccc(C)c3nc2n(Cc2ccc(C)cc2)c1=N`, the “hERG current change (%, negative = inhibition) at 1uM” value is -97.1%.
Take `CCCCn1c(=O)c(C(=O)c2ccccc2)nc2ccccc21`: the “hERG current change (%, negative = inhibition) at 1uM” value worked out at 5.56%.
Take `CCCCn1c(N)c(N(C)C(=O)c2ccc(Br)o2)c(=O)[nH]c1=O`: the “hERG current change (%, negative = inhibition) at 1uM” value is on record as 7.35%.
As for `COc1ccc(C)cc1S(=O)(=O)N(CC(=O)N1CCOCC1)c1cc(C)cc(C)c1`, the figure is -52%; as for `CC(=O)Nc1ccc(S(=O)(=O)N2CCC(n3cnc4cc(F)ccc43)CC2)cc1`, -26.4%; as for `Nc1nnc(C(F)(F)F)s1`, 4.92%.
Consider `CCCCC(=O)NNC(=S)NC(=O)C(c1ccccc1)c1ccccc1`, for which the “hERG current change (%, negative = inhibition) at 1uM” value amounted to 12.3%.
Consider `Cc1ccc2nc(CSc3nnc(-c4ccco4)o3)cc(=O)n2c1`, for which the “hERG current change (%, negative = inhibition) at 1uM” value is -54%.
Consider `NC(=O)c1ccccc1NC(=O)c1cc(S(=O)(=O)N2CCCCC2)ccc1N1CCOCC1`, for which the “hERG current change (%, negative = inhibition) at 1uM” value is on record as -60.5%.
In the case of `O=C(/C=C/c1ccccc1O)c1ccc(Cl)cc1`, the “hERG current change (%, negative = inhibition) at 1uM” value was 9.95%.
As for `CCOc1ccc(CN2CCN(Cc3[nH]c4ccccc4c3C)CC2CCO)cc1` (stereo not drawn), the figure is -75.2%; as for `COc1ccc(C)cc1NC(=O)COC(=O)C1CC1`, 6.74%.
As to `O=[N+]([O-])c1ccccc1S(=O)(=O)N1CCN(C2CCN(Cc3ccccc3)CC2)CC1`, the “hERG current change (%, negative = inhibition) at 1uM” value came out at -18.2%.
For `CCn1c(SCC(=O)Nc2ccccc2OC)nc(O)cc1=O` the value was 10%.
As for `COc1ccccc1C(=O)Nc1ccnn1C1CCN(C/C=C/c2ccc(F)cc2)CC1`, the figure is -86.9%; as for `O=C1NC(=O)C(CCc2ccncc2)(CCc2ccncc2)C(=O)N1Cc1ccccc1`, -43.4%.
For `COc1ccc(-c2[nH]ncc2CN2CCN(c3ccc(F)cc3)CC2)cc1` the value was -4.53%; for `CCOc1ccc(C(=O)Nc2ccccc2N2CCN(C(=O)c3ccccc3)CC2)cc1[N+](=O)[O-]`, -84%.
Consider `COc1ccc(CNC(=O)C2(CC3CC(c4ccccc4)=NO3)CCN(C(=O)C3CCCC3)CC2)cc1` (stereo not drawn), for which the “hERG current change (%, negative = inhibition) at 1uM” value is on record as -67.1%.
For `Cc1cc(=O)[nH]c(SCC(=O)c2ccc(C)c(C)c2)n1` the value was 18.1%; for `CC1CCc2c(sc(NC(=O)C(=O)NCc3ccco3)c2C#N)C1` (stereo not drawn), -63.6%; for `CCN1CCN(C(=O)/C(=C/c2ccco2)NC(=O)c2ccccc2)CC1`, -57.1%.
As for `Cc1ccc2oc(C(=O)Nc3ccc(S(=O)(=O)Nc4onc(C)c4C)cc3)cc(=O)c2c1`, the figure is 15.4%; as for `CCN(CC(=O)Nc1c(C(=O)OC)[nH]c2ccccc12)c1ccc2c(c1)OCO2`, 12.1%; as for `NS(=O)(=O)c1cccc2c1c([N+](=O)[O-])cc1nc([O-])c([O-])nc12.[Na+]`, 20.2%.
For the compound `COc1ccc(CCNC(=O)c2c(O)c3cccc4c3n(c2=O)CC4)cc1OC`, the “hERG current change (%, negative = inhibition) at 1uM” value is recorded as -6.66%.
As to `Cc1cc(C(=O)NC2CC(C)(C)Cc3c2cnn3-c2ccc(F)cc2)nn1C` (stereo not drawn), the “hERG current change (%, negative = inhibition) at 1uM” value came out at 5.91%.
For `CCN(CC)CCOc1nnc(-c2ccc(C)cc2)c2ccccc12` the value was -58.4%.
For `CC(C)Sc1nc2c(c(=O)[nH]c(=O)n2C)n1Cc1ccc(Cl)cc1` the value was 4.3%.
As for `COCCn1c(C)cc(C(=O)CSc2nc(C)c(C)c(C)n2)c1C`, the figure is 9.29%; as for `Cc1cc(C)nc(-n2nc(C)cc2NC(=O)CN2CCc3ccccc3C2)n1`, -26.4%.
Consider `Cl.NS(=O)(=O)c1ccc(CCNCc2ccccc2OCc2ccc(Cl)cc2)cc1`, for which the “hERG current change (%, negative = inhibition) at 1uM” value is listed as -70.5%.
As for `Cc1ccc(S(=O)(=O)Nc2ccc3c(c2)nc(CCN2CCCCC2)n3C)cc1`, the figure is -29.7%.
Turning to `COC(=O)Nc1ccc(S(=O)(=O)N2CCCC(C(=O)N3CCN(C)CC3)C2)cc1` (stereo not drawn), the “hERG current change (%, negative = inhibition) at 1uM” value was 7.31%.
Take `COc1ccc(CNC(=O)CSc2n[nH]c(N)n2)cc1`: the “hERG current change (%, negative = inhibition) at 1uM” value is listed as 14.9%.
As to `COc1cccc(CN2CC(C(=O)N3CCCCCCC3)CCC2=O)c1` (stereo not drawn), the “hERG current change (%, negative = inhibition) at 1uM” value is listed as 9.63%.
On to `O=C(C1CCCN(CCCc2ccccc2)C1)N1CCCCC1` (stereo not drawn), for which the “hERG current change (%, negative = inhibition) at 1uM” value turned out to be -5.07%.
For `Cc1cc(C(=O)NC2CC(C)(C)Cc3c2cnn3-c2cccc(F)c2)nn1C` (stereo not drawn) the value was 9.79%; for `CC(=O)Nc1cc2c(cc1NC(=O)c1cnccn1)OCCO2`, 19.8%.
As for `Cn1c(SCC(=O)NCCN2C(=O)CSC2=O)nc2ccccc2c1=O`, the figure is 7.27%; as for `CCOC(=O)N1CCC(N2CCCC(C(=O)c3cccc(OC(C)C)c3)C2)CC1` (stereo not drawn), -61.3%; as for `OCC[N+]12CCC(CC1)C(C(O)(c1ccccc1)c1ccccc1)C2` (stereo not drawn), 15.2%.
Consider `O=C(Nc1ccc(F)cc1)C1CC2CCC1C2` (stereo not drawn), for which the “hERG current change (%, negative = inhibition) at 1uM” value is given as 12.7%.
Consider `CC(C)(C)NC(=O)/C(=C\C=C\c1ccccc1)NC(=O)c1ccc([N+](=O)[O-])cc1`, for which the “hERG current change (%, negative = inhibition) at 1uM” value is recorded as 11.2%.
As for `CC1CCc2nc(NC(=O)Cc3cccs3)sc2C1` (stereo not drawn), the figure is 12.7%; as for `CCOC(=O)N1CCN(C(=O)COC(=O)c2ccc(O)cc2O)CC1`, 16.8%; as for `CCOC(=O)C1(Cc2cccc(OC)c2)CCN(Cc2ccccc2)CC1`, -7.08%.
Turning to `Cc1ccccc1SC1CCN(Cc2nc(C3CC3)no2)CC1`, the “hERG current change (%, negative = inhibition) at 1uM” value is listed as -1.23%.
As for `COc1cccc(CC2(CO)CCCN(Cc3c(C)cc(C)cc3-n3cccn3)C2)c1` (stereo not drawn), the figure is -93.1%; as for `O=C(CSc1ccc2nnc(-c3ccncc3)n2n1)Nc1ccc2c(c1)OCO2`, 13.8%; as for `O=c1c2cccc3c2c(nn1CN1CCOCC1)-c1ccccc1-3`, -15.3%.
As for `CCOc1ccc(OCC)c(S(=O)(=O)NNC(=O)c2c(C)nc3ccccn23)c1`, the figure is 5.91%; as for `O=C(c1cc([N+](=O)[O-])ccc1Cl)N1CCN(c2ccccc2)CC1`, 4.13%; as for `Cc1ccc(CN2C(=O)CSC2c2ccc(F)cc2)cc1` (stereo not drawn), 12.2%.
In the case of `Cc1[nH]ccc(=O)c1OCc1c(F)cccc1Cl`, the “hERG current change (%, negative = inhibition) at 1uM” value was 12.8%.
Turning to `O=C(Nc1ccccc1)/C(=C\c1cccs1)NC(=O)c1ccccc1`, the “hERG current change (%, negative = inhibition) at 1uM” value was 14.9%.
As for `COc1ccccc1N1CCN(CCCCOc2cccc3ccccc23)CC1.Cl`, the figure is 9.44%; as for `Cc1ccc(C(C)C)c(OCC(=O)N2CCN(c3ncccn3)CC2)c1`, 10%.
In the case of `COC(=O)c1ccc(NC(=O)C2C3CCC(C3)C2C(=O)O)cc1` (stereo not drawn), the “hERG current change (%, negative = inhibition) at 1uM” value came to 3.27%.
As for `Fc1cccc(Cc2noc(CN3CCC(c4ccncc4)CC3)n2)c1`, the figure is -1.98%; as for `CCC(C)Sc1nc2c(c(=O)[nH]c(=O)n2C)n1Cc1ccc(Cl)cc1` (stereo not drawn), 2.15%; as for `O=C(NC1CCN(Cc2ccccc2)CC1)C1CCN(c2nnc(-n3cccc3)s2)CC1`, -28.2%.
As for `CCC1C(=O)CC(c2ccc([N+](=O)[O-])cc2)NC1c1ccc([N+](=O)[O-])cc1` (stereo not drawn), the figure is -69.7%; as for `CC1CN(c2ccc([N+](=O)[O-])c(N3CCCCC3)c2)CCN1` (stereo not drawn), 8.07%; as for `COC/C=C/C1=CC2=CC(=O)C(C)(OC(=O)c3cnc4ccccc4n3)C(=O)C2=CN1C1CCCCC1` (stereo not drawn), 9.88%.
For the compound `COC(=O)[C@H]1C[C@H](C(=O)O)[C@@H](C)C1(C)C`, the “hERG current change (%, negative = inhibition) at 1uM” value was found to be 9.34%.
In the case of `O=C(CSc1ccc2nnc(-c3ccncc3)n2n1)NCc1ccco1`, the “hERG current change (%, negative = inhibition) at 1uM” value is recorded as -7.28%.
Consider `O=C(O)C1C2C=CC(C2)C1C(=O)NCc1ccoc1` (stereo not drawn), for which the “hERG current change (%, negative = inhibition) at 1uM” value is reported as 14.3%.
As for `Cc1ccc(NC(=O)CSc2nnc(-c3cccnc3)n2-c2ccc(C)cc2)cc1`, the figure is 2.22%; as for `O=C(Nc1ccc(Cl)cc1)c1cncs1`, 11.3%.
For the compound `COC(=O)c1cc(C(=O)OC)cc(N2C(=O)CC(NNC(=O)c3ccccc3Br)C2=O)c1` (stereo not drawn), the “hERG current change (%, negative = inhibition) at 1uM” value was 4.08%.

Source of the values: paper PMC4336329 (PLoS ONE, 2015).
